Source: PubChem
ROS inducer = raises reactive oxygen species in U2OS cancer cells; U2OS ROS induction, H2DCF-DA fluorescence; ROS induction (% of piperlongumine), % at 10 µM; 46,000 compounds, 2% hits; in the data active = ROS induction above about 79%, passing the limit was not always enough;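 also: 0% = DMSO vehicle median and 100% = reference compound median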
* = called active by the depositor. The sample as a whole holds a higher share of hits than the screen did.

SMILES	ROS inducer
C[C@H](CO)N1C[C@H](C)[C@H](CN(C)C(=O)Nc2cccc3ccccc23)Oc2ccc(NS(=O)(=O)c3ccccc3)cc2CC1=O	-1.1
Cc1noc(C)c1S(=O)(=O)Nc1ccc2c(c1)C(=O)N([C@H](C)CO)C[C@H](C)[C@@H](CN(C)S(=O)(=O)c1ccc(F)cc1)OCCCC[C@@H](C)O2	126.3*
COc1cc(CCO)ccc1O[C@@H]1O[C@H](CO)[C@@H](O)[C@H](O)[C@H]1O	-5.2
COc1cccc(CNC(=O)c2ccc3nc(SCc4ccc(F)cc4)n(C)c3c2)c1	16.1
C[C@@H]1CCCCO[C@H](CN(C)C)[C@@H](C)CN([C@H](C)CO)C(=O)c2cc(NS(=O)(=O)c3ccc(F)cc3)ccc2O1	92.7*
C[C@H]1CN([C@@H](C)CO)C(=O)Cc2cc(NC(=O)C3CC3)ccc2O[C@@H]1CN(C)C	-8.5
OCCNc1nc2ccccc2n1CCOc1ccccc1	-1.0
O=c1oc2ccccc2n1CCn1c2ccccc2c2nc3ccccc3nc21	33.4
C/C=C/C=C/C(=O)c1cc(C)c(O)c(C)c1O	101.9*
Cc1ccc(S(=O)(=O)Nc2ccc3c(c2)C(=O)N([C@@H](C)CO)C[C@H](C)[C@H](CN(C)C(=O)Nc2ccccc2)O3)cc1	1.5
C[C@H](CO)N1C[C@H](C)[C@@H](CN(C)C(=O)Nc2ccccc2)Oc2ccc(NS(=O)(=O)c3ccccc3)cc2C1=O	2.4
Cc1ccc(S(=O)(=O)N(C)C[C@@H]2Oc3ccc(NC(=O)Cn4cnnn4)cc3CC(=O)N([C@H](C)CO)C[C@@H]2C)cc1	16.2
C[C@H]1CN([C@@H](C)CO)C(=O)Cc2cc(NC(=O)Nc3ccc4c(c3)OCO4)ccc2O[C@H]1CN(C)C(=O)Nc1ccc2c(c1)OCO2	-0.4
C[C@H](CO)N1C[C@H](C)[C@@H](CN(C)S(=O)(=O)c2cn(C)cn2)Oc2c(NC(=O)c3cnccn3)cccc2C1=O	-5.8
C[C@@H]1CN([C@@H](C)CO)C(=O)c2cccc(NC(=O)Nc3ccccc3)c2O[C@H]1CN(C)S(C)(=O)=O	91.5*
COc1ccc(NC(=O)N(C)C[C@H]2Oc3ccc(NC(=O)C4CC4)cc3CC(=O)N([C@@H](C)CO)C[C@H]2C)cc1	4.4
C=CCN1C(=O)[C@]2(O[C@H](CCO)[C@@H]([Si](C)(C)c3ccc(OC)cc3)[C@@H]2C)c2cc(N3CCC3=O)ccc21	20.6
CC(C)n1nnc2c(=O)oc3ccccc3c21	79.4*
C[C@@H]1CCCCO[C@H](CN(C)CC2CCCCC2)[C@@H](C)CN([C@H](C)CO)C(=O)c2cc(NC(=O)Nc3ccccc3)ccc2O1	15.3
CC(C)NC(=O)N(C)C[C@@H]1Oc2ccc(NC(=O)CCN3CCOCC3)cc2C(=O)N([C@H](C)CO)C[C@H]1C	-15.2
C[C@@H]1CN([C@H](C)CO)C(=O)Cc2cc(NS(=O)(=O)c3ccccc3)ccc2O[C@H]1CN(C)C(=O)Nc1cccc2ccccc12	97.6*
COc1ccc(S(=O)(=O)Nc2ccc3c(c2)C(=O)N([C@H](C)CO)C[C@H](C)[C@H](CN(C)S(=O)(=O)c2c(C)noc2C)OCCCC[C@@H](C)O3)cc1	11.7
C[C@H]1CN([C@@H](C)CO)C(=O)c2cccc(NC(=O)Nc3cccc4ccccc34)c2O[C@@H]1CN(C)S(=O)(=O)c1ccccc1	-6.9
CCn1c(C)nc2c(=O)oc3ccccc3c21	13.3
O=S(=O)(c1ccccc1)N1CCCN(S(=O)(=O)c2ccccc2)CC1	-4.7
SMILES	ROS inducer
CN(C(=O)c1ccccc1)c1ccc(C(O)(C(F)(F)F)C(F)(F)F)cc1	-14.7
OCc1ccccc1O[C@@H]1O[C@H](CO)[C@@H](O)[C@H](O)[C@H]1O	-5.9
Cc1ccc(S(=O)(=O)Nc2ccc3c(c2)C(=O)N([C@@H](C)CO)C[C@@H](C)[C@@H](CN(C)Cc2ccc(Oc4ccccc4)cc2)O3)cc1	9.8
COc1ccc([Si](C)(C)[C@H]2[C@H](CCn3cc(CCO)nn3)O[C@@]3(C(=O)N(Cc4cccc(N5CCC5=O)c4)c4ccccc43)[C@@H]2C)cc1	108.6*
C[C@H](CO)N1C[C@H](C)[C@H](CN(C)Cc2ccc(-c3ccccc3)cc2)Oc2c(NC(=O)C3CC3)cccc2C1=O	18.1
COc1ccccc1NC(=O)CSc1nncn2c1cc1oc(C)cc12	106.6*
O=C(Nc1ccn(C2OC(CO)C(O)C2O)c(=O)n1)c1ccccc1 (centres undefined)	-17.1
C[C@@H]1CN([C@H](C)CO)C(=O)Cc2cc(NS(=O)(=O)c3cn(C)cn3)ccc2O[C@@H]1CN(C)Cc1ccc2c(c1)OCO2	1.1
Cc1noc(C)c1NC(=O)Nc1ccc2c(c1)C(=O)N([C@H](C)CO)C[C@H](C)[C@H](CN(C)Cc1ccc(C(=O)O)cc1)OCCCC[C@@H](C)O2	0.2
COc1ccc(CN(C)C[C@H]2Oc3ccc(NC(=O)C4CC4)cc3CC(=O)N([C@@H](C)CO)C[C@@H]2C)cc1	5.2
C[C@H](CO)N1C[C@H](C)[C@H](CN(C)Cc2ccc(C(=O)O)cc2)Oc2ccc(NC(=O)Nc3ccc4c(c3)OCO4)cc2CC1=O	-0.5
C[C@@H]1CCCCO[C@@H](CN(C)C(=O)Nc2ccc(C(F)(F)F)cc2)[C@@H](C)CN([C@H](C)CO)C(=O)c2cc(NS(=O)(=O)c3ccc(F)cc3)ccc2O1	81.9*
COC(=O)C(CC#Cc1ccc2c(c1)[C@]1(C(=O)N2)[C@H](C(=O)N2CCN(c3ncccn3)CC2)[C@H]2C(=O)O[C@H](c3ccccc3)[C@H](c3ccccc3)N2[C@@H]1c1ccc(OCCO)cc1)C(=O)OC	41.5
Cc1cc(C(=O)Nc2cccc3c2O[C@@H](CN(C)Cc2ccc(Oc4ccccc4)cc2)[C@@H](C)CN([C@H](C)CO)C3=O)n(C)n1	43.6
C=C1C(=O)O[C@@H]2/C=C(/C)[C@@H]3C/C=C(/C[C@@H](OC(=O)/C(=C/CO)CO)[C@@H]12)C[C@@](O)(C(C)C)C(=O)O3	27.1
